Results published in PubChem BioAssay (EPA / NIEHS).
Calls of active or inactive are those of the source. Rule for the calls: active = hit-call score of the fitted dose curve at least 0.9, where 1 is the maximum; inactive = score below 0.9.

Assays:
[1] = ATG_M_32_CIS: Attagene CIS-FACTORIAL HepG2 Assay for M32 Transcription Factor (Internal Marker) (AID 2282949); settings: HepG2 Attagene cis-factorial M32 reporter, mRNA; actives raise or lower the signal;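 note: background control marker of the multiplexed CIS panel rather than a real target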
Summary of the method: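 Using DMSO as baseline, bidirectional curve fits were applied to reporter mRNA signals. These came from transiently transfected HepG2 cells exposed for 24 h, with RNA analysed by RT-PCR, FAM primer extension, HpaI digestion and CE.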

[2] = ATG_M_06_CIS: Attagene CIS-FACTORIAL HepG2 Assay for M06 Transcription Factor (Internal Marker) (AID 2282950); settings: HepG2 Attagene CIS-FACTORIAL M06 internal marker reporter; actives raise or lower the signal
Summary of the method: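 Internal background marker within multiplexed cis-reporter HepG2 system. Cells transiently transfected, dosed 24 h; reporter mRNA measured by RT-PCR, HpaI digestion and capillary electrophoresis. Bidirectional fit relative to DMSO.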

[3] = biological target: Hepatocyte nuclear factor 6 (Homo sapiens) (UniProt Q9UBC0); test: ATG_HNF6_CIS: Attagene CIS-FACTORIAL HepG2 Assay for human Hepatocyte Nuclear Factor 6 (HNF6) (AID 2282952); settings: HepG2 Attagene cis-factorial HNF6 reporter transcription; actives raise or lower the signal
Summary of the method: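 Endogenous factor activity read in transiently transfected HepG2 via promoter-regulated reporter transcripts. RNA harvested 24 h post-dosing, reverse-transcribed, PCR-amplified, FAM-labelled, HpaI-digested and resolved by capillary electrophoresis; fitted in both directions against DMSO.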

[4] = ATG_MRE_CIS: Attagene CIS-FACTORIAL HepG2 Assay for human Metal Responsive Element (MRE) (AID 2282954); settings: HepG2 MRE cis-reporter transcription, Attagene multiplex; actives raise or lower the signal
Summary of the method: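 RT-PCR/capillary electrophoresis readout of reporter mRNA, 24 h post-dosing, in HepG2 cells transfected with multiplexed cis-regulated reporter constructs. Gain or loss of signal fitted bidirectionally against DMSO baseline.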

[5] = biological target: Paired box protein Pax-6 (Homo sapiens) (UniProt P26367); test: ATG_Pax6_CIS: Attagene CIS-FACTORIAL HepG2 Assay for human Paired Box 6 (PAX6) (AID 2282956); settings: HepG2 CIS-FACTORIAL PAX6 reporter transcription, RNA readout; actives raise or lower the signal
Summary of the method: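 DMSO-referenced bidirectional fits of reporter mRNA fluorescence; HepG2 with transient cis-promoter MRTUs, 24 h post-dose, RT-PCR plus capillary electrophoresis detection.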

[6] = ATG_PXRE_CIS: Attagene CIS-FACTORIAL HepG2 Assay for human Pregnane X Receptor Element (PXRE) (AID 2282957); settings: HepG2 Attagene CIS-FACTORIAL PXRE reporter, mRNA; actives raise or lower the signal
Summary of the method: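 Reporter transcripts under endogenous PXR-responsive cis-regulation quantified from total RNA of transfected HepG2 cells 24 h post-dosing, via RT-PCR with fluorescent primer extension and capillary electrophoresis. Gain or loss of signal fitted against DMSO baseline.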

[7] = ATG_PPRE_CIS: Attagene CIS-FACTORIAL HepG2 Assay for human Peroxisome Proliferator-activated Response Element (PPRE) (AID 2282958); settings: HepG2 PPRE cis-element reporter, Attagene transcription factor profiling; actives raise or lower the signal
Summary of the method: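 After human HepG2 hepatoma cells were transiently transfected with cis-promoter reporter constructs, they were exposed to test chemicals for 24 hours. Reporter RNA was then reverse-transcribed, PCR-amplified, FAM-labeled, HpaI-digested and quantified by capillary electrophoresis.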

[8] = ATG_RORE_CIS: Attagene CIS-FACTORIAL HepG2 Assay for human RAR-related Orphan Receptor Element (RORE) (AID 2282959); settings: HepG2 Attagene cis-factorial RORE reporter, mRNA; actives raise or lower the signal
Summary of the method: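 Measured here: transcript induction of a cis-regulated reporter in HepG2 cells transiently transfected via FuGene 6. After 24 h, RNA was processed by RT-PCR and fluorescent capillary electrophoresis; DMSO defined baseline activity.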

[9] = ATG_Sox_CIS: Attagene CIS-FACTORIAL HepG2 Assay for human SRY-box transcription factor (SOX) (AID 2282960); settings: HepG2 Attagene cis-factorial SOX reporter, mRNA; actives raise or lower the signal
Summary of the method: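 Using transiently transfected HepG2 cells, reporter transcription driven by cis elements was assessed 24 h after dosing. Signal was fluorescence of capillary-separated RT-PCR products, with DMSO defining baseline activity.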

[10] = biological target: Transcription factor Sp1 (Homo sapiens) (UniProt P08047); test: ATG_Sp1_CIS: Attagene CIS-FACTORIAL HepG2 Assay for human Specificity Protein 1 (Sp1) (AID 2282961); settings: HepG2 Sp1 cis-reporter transcription, actives raise or lower the signal
Summary of the method: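 After transient transfection of HepG2 cells with cis-promoter reporter units and 24 h chemical treatment, reporter transcripts were quantified by RT-PCR and capillary electrophoresis fluorescence. Gain- and loss-of-signal fitted against DMSO.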

[11] = ATG_SREBP_CIS: Attagene CIS-FACTORIAL HepG2 Assay for human Sterol Regulatory Element Binding (SREBP) (AID 2282962); settings: HepG2 Attagene cis-factorial SREBP reporter, mRNA; actives raise or lower the signal
Summary of the method: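 In this cis-format assay, HepG2 liver cells express reporters controlled by promoter elements responsive to native transcription factors. Exposure lasts 24 h; reporter mRNA fluorescence from capillary electrophoresis gives the signal, fitted bidirectionally against DMSO.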

[12] = biological target: Signal transducer and activator of transcription 3 (Homo sapiens) (UniProt P40763); test: ATG_STAT3_CIS: Attagene CIS-FACTORIAL HepG2 Assay for human Signal Transducer and Activator of Transcription 3 (STAT3) (AID 2282963); settings: HepG2, Attagene cis-factorial STAT3 reporter transcription; actives raise or lower the signal
Summary of the method: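 Readout: fluorescent reporter mRNA fragments resolved by capillary electrophoresis. Setup: HepG2 transfected with MRTUs reporting endogenous transcription-factor activity, dosed 24 h. Gain or loss of signal fitted bidirectionally against DMSO control.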

[13] = ATG_TA_CIS: Attagene CIS-FACTORIAL HepG2 Assay for human TA Basal Promoter (AID 2282964); settings: HepG2 Attagene CIS-factorial TA basal promoter reporter; actives raise or lower the signal
Summary of the method: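 HepG2 cells transiently transfected with multiple reporter units under cis promoter elements, reporting endogenous transcription factor activity; this endpoint tracks the TA basal promoter as background control. Reporter mRNA after 24 h dosing measured by RT-PCR/capillary electrophoresis; bidirectional fits versus DMSO.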

[14] = ATG_TCF_b_cat_CIS: Attagene CIS-FACTORIAL HepG2 Assay for human T-Cell-Factor with beta-catenin (TCF/b-cat) (AID 2282965); settings: HepG2 TCF/beta-catenin cis-reporter transcription, actives raise or lower the signal
Summary of the method: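 HepG2 cells transiently transfected with cis-promoter-driven multiplexed reporter units; reporter mRNA measured 24 h after dosing by RT-PCR, FAM labelling, HpaI digestion and capillary electrophoresis. Bidirectional fitting relative to DMSO baseline.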

[15] = ATG_TAL_CIS: Attagene CIS-FACTORIAL HepG2 Assay for human TAL Basal Promoter (AID 2282966); settings: HepG2 Attagene cis-factorial TAL promoter reporter; actives raise or lower the signal;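 note: background control endpoint measuring basal TAL promoter reporter mRNA not a specific factor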
Summary of the method: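 Background-control endpoint: basal TAL promoter reporter transcripts in transiently transfected HepG2, measured 24 h after dosing. Read-out by RT-PCR with fluorescent primer extension and capillary electrophoresis; gain or loss of signal fitted relative to DMSO.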

[16] = ATG_TGFb_CIS: Attagene CIS-FACTORIAL HepG2 Assay for human Transforming Growth Factor (TGF) (AID 2282967); settings: HepG2 Attagene CIS TGFb reporter, mRNA transcription; actives raise or lower the signal
Summary of the method: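 HepG2 cells transiently transfected with cis-promoter-driven multiple reporter units measure endogenous TF activity; reporter mRNA quantified at 24 h by RT-PCR, FAM labeling, HpaI digestion and capillary electrophoresis. Bidirectional fit vs DMSO.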

[17] = ATG_VDRE_CIS: Attagene CIS-FACTORIAL HepG2 Assay for human Vitamin D Receptor Element (VDRE) (AID 2282968); settings: HepG2 VDRE cis-reporter transcription, actives raise or lower the signal
Summary of the method: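 Transient MRTU transfection of HepG2, 24 h compound exposure. Readout: reporter transcripts via RT-PCR and capillary electrophoresis, fluorescence. Bidirectional fit vs DMSO.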

[18] = biological target: Heat shock factor protein 1 (Homo sapiens) (UniProt Q00613); test: ATG_HSE_CIS: Attagene CIS-FACTORIAL HepG2 Assay for human Heat Shock Transcription Factor 1 (HSE) (AID 2282953); settings: HepG2 HSE cis-reporter, Attagene RNA transcription; actives raise or lower the signal
Summary of the method: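 HepG2 cells transfected with cis-promoter reporter units sensing endogenous transcription factor activity; reporter mRNA quantified 24 h post-dose by RT-PCR and capillary electrophoresis of 6-FAM-labelled products. Bidirectional fitting against DMSO.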

[19] = ATG_PBREM_CIS: Attagene CIS-FACTORIAL HepG2 Assay for human Phenobarbital-responsive Enhancer Module (PBREM) (AID 2282955); settings: HepG2 PBREM cis-reporter, Attagene multiplexed transcription; actives raise or lower the signal
Summary of the method: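 Readout: reporter mRNA, fluorescent RT-PCR fragments separated by capillary electrophoresis. System: HepG2 transiently transfected with cis-regulated reporter units. Exposure: 24 h. Analysis: bidirectional, DMSO baseline.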

[20] = biological target: Hypoxia-inducible factor 1-alpha (Homo sapiens) (UniProt Q16665); test: ATG_HIF1a_CIS: Attagene CIS-FACTORIAL HepG2 Assay for human Hypoxia Inducible Factor 1 (HIF1A) (AID 2282951); settings: HepG2 Attagene cis-factorial HIF1a reporter transcription; actives raise or lower the signal
Summary of the method: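 Endogenous-TF cis reporter readout, human HepG2 cells, 24 h incubation; mRNA detected via RT-PCR and capillary electrophoresis fluorescence; DMSO-normalised bidirectional fitting.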

Measured: AC50

Chain of Hepatocyte nuclear factor 6 (Homo sapiens) (Q9UBC0 whole entry, looked up): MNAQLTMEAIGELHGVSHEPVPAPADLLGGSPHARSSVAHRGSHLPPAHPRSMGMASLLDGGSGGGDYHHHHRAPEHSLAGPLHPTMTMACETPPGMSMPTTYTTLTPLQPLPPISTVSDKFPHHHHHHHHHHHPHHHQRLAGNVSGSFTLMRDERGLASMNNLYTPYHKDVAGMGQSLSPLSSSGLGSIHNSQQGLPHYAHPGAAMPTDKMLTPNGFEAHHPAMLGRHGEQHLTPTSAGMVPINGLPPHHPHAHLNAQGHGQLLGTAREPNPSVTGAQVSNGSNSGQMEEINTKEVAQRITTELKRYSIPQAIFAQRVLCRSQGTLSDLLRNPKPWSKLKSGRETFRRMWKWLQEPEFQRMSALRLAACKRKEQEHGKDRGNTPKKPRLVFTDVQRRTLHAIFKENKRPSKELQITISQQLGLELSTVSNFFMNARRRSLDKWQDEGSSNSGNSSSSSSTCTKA
Chain of Signal transducer and activator of transcription 3 (Homo sapiens) (P40763 whole entry, looked up, the tested form may be a part): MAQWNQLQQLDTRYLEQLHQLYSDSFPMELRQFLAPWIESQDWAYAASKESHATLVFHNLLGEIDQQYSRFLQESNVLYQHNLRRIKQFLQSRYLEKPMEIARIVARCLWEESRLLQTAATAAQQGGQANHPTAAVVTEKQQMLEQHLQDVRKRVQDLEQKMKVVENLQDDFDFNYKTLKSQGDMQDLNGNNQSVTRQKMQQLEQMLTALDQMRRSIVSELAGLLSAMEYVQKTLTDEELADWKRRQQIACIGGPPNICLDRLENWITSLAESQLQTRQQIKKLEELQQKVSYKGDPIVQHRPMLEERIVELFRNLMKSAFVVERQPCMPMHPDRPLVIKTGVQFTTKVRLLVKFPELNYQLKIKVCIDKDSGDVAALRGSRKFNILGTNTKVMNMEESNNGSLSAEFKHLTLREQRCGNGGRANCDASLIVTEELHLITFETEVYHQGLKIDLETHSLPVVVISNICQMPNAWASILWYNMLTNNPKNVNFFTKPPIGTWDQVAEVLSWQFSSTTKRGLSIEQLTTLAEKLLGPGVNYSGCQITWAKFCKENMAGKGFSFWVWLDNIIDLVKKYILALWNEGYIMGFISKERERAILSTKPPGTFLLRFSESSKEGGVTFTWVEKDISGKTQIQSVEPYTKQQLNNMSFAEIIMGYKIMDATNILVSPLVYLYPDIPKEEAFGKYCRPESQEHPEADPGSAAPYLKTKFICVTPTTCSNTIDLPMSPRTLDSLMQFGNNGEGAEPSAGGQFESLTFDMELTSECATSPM
Chain of Heat shock factor protein 1 (Homo sapiens) (Q00613 whole entry, looked up): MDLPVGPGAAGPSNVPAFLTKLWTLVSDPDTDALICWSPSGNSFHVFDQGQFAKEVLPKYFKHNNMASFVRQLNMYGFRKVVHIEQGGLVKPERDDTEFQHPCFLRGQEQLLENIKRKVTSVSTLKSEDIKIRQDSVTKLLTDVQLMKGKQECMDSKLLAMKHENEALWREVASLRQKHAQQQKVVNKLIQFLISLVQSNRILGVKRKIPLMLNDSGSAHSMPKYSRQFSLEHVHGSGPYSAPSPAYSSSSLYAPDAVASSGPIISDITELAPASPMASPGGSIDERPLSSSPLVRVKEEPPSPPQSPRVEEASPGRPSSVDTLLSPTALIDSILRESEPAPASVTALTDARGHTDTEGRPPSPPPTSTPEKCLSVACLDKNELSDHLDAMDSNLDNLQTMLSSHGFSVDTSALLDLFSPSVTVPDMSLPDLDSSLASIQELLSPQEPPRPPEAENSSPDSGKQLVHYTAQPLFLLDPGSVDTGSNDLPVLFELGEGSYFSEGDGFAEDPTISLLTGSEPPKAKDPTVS
Chain of Paired box protein Pax-6 (Homo sapiens) (P26367 whole entry, looked up): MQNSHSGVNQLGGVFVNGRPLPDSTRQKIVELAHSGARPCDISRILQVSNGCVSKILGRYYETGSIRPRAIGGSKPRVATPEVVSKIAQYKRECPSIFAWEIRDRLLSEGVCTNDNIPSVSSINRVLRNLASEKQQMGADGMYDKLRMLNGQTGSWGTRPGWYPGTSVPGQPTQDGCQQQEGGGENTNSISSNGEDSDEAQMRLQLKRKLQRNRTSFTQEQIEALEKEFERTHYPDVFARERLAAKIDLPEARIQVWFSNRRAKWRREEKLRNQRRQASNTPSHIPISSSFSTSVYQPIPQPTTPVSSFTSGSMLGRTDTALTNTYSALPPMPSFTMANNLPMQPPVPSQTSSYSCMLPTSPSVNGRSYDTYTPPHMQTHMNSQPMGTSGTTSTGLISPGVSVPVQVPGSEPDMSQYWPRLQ
Chain of Transcription factor Sp1 (Homo sapiens) (P08047 whole entry, looked up): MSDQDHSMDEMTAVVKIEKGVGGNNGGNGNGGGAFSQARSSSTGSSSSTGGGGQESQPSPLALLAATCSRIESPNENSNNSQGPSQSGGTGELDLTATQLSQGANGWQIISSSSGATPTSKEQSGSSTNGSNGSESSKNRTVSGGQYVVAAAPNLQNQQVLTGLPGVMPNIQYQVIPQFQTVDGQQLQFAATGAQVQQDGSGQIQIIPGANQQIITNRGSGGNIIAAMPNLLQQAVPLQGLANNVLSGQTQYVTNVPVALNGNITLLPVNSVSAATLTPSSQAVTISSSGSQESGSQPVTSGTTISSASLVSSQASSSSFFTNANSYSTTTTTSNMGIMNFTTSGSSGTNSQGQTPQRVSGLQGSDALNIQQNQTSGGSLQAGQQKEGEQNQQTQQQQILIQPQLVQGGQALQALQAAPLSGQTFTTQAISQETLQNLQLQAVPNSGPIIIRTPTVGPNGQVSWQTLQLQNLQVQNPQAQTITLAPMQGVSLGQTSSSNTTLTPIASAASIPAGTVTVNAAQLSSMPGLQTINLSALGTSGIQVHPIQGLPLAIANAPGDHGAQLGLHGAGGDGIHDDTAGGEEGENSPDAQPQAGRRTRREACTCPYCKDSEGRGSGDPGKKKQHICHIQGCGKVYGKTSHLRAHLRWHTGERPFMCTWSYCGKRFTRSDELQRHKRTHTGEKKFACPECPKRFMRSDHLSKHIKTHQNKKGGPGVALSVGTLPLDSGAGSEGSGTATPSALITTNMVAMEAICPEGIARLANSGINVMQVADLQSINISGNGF
Chain of Hypoxia-inducible factor 1-alpha (Homo sapiens) (Q16665 whole entry, looked up): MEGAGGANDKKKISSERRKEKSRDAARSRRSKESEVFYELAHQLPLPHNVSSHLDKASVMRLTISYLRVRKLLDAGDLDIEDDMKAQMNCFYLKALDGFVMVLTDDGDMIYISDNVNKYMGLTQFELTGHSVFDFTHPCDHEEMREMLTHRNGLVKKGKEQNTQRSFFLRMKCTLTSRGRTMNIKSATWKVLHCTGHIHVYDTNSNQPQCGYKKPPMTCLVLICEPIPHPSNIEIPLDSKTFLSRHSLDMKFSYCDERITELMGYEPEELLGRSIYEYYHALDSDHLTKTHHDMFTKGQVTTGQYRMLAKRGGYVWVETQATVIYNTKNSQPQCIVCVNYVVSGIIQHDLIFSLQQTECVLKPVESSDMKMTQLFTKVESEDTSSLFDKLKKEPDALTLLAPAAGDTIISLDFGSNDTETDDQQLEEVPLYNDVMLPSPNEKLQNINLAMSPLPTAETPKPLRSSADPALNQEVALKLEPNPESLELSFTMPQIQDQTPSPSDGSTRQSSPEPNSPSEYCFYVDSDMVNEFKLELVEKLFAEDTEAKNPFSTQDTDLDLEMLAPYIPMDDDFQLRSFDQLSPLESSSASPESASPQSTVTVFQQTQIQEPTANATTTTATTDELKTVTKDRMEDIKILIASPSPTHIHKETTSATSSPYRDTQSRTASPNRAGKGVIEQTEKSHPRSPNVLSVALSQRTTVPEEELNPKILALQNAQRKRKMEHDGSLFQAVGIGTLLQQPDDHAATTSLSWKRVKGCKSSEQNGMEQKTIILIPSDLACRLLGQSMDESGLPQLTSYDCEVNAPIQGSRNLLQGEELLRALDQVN

C=C(C)[C@@H]1CC=C(C=O)CC1
active: [4] 85.2 µM | [6] 9.25 µM
not listed: [18] | [19] | [20]
inactive: all other assays above

Nc1ccc(Br)cc1
not listed: [14] | [17] | [20]
inactive: all other assays above

C1CN2CCN1CC2
not listed: [6] | [7] | [20]
inactive: all other assays above

CCOP(=S)(OCC)SCS(=O)(=O)C(C)(C)C
active: [6] 4.12 µM
not listed: [20]
inactive: all other assays above

CCCCN(CCCCO)N=O
active: [6] 35.3 µM
not listed: [18] | [20]
inactive: all other assays above

c1csc(-c2ccc(-c3cccs3)s2)c1
active: [4] 3.99 µM | [19] 2.58 µM | [6] 5.21 µM | [7] 2.09 µM | [13] 4.42 µM | [16] 6.2 µM | [17] 3.41 µM
not listed: [8] | [18] | [20]
inactive: all other assays above

C#C[C@]1(O)CC[C@H]2[C@@H]3CCC4=CC(=O)CC[C@]4(C)[C@H]3CC[C@@]21C
not listed: [17] | [20]
inactive: all other assays above

Nc1ncn[nH]1
not listed: [17] | [20]
inactive: all other assays above

C[C@@H]1O[C@@H](O[C@H]2C[C@@H](O)[C@]3(CO)[C@H]4[C@H](O)C[C@]5(C)[C@@H](C6=CC(=O)OC6)CC[C@]5(O)[C@@H]4CC[C@]3(O)C2)[C@H](O)[C@H](O)[C@H]1O
active: [3] 0.0716 µM | [18] 0.0716 µM | [6] 0.137 µM | [10] 0.0716 µM | [11] 0.0716 µM | [14] 2.31 µM
not listed: [5] | [15] | [20]
inactive: all other assays above

[F][Sn]([c]1ccccc1)([c]1ccccc1)[c]1ccccc1
active: [18] 0.324 µM | [4] 0.339 µM | [5] 0.346 µM | [6] 0.466 µM | [8] 0.0319 µM | [9] 0.328 µM | [10] 0.303 µM | [12] 0.597 µM | [13] 0.58 µM | [17] 0.332 µM
inactive: [1] | [2] | [3] | [11] | [15] | [16]

OC[P+](CO)(CO)CO
not listed: [7] | [8] | [14] | [20]
inactive: all other assays above

CN(C)CCN(C)C
not listed: [6] | [18] | [19]
inactive: all other assays above

O=c1[nH]c2ccccc2n1C1CCN(CCCC(c2ccc(F)cc2)c2ccc(F)cc2)CC1
active: [11] 3.71 µM
not listed: [7] | [14] | [15] | [19] | [20]
inactive: all other assays above

CC(C)N(C(=O)CCl)c1ccccc1
active: [18] 52.4 µM | [4] 44.6 µM | [5] 53.6 µM | [9] 48.2 µM | [10] 26.5 µM | [11] 33.4 µM | [16] 8.03 µM | [17] 51.7 µM
not listed: [7] | [8] | [20]
inactive: all other assays above

CCOC(=O)Cc1ccccc1
not listed: [18] | [20]
inactive: all other assays above
